In the library only some 22% were active in any assay of this set; here they are far more common.
CYP2C9 act – CYP2C9 (human) activation | P11712 | recombinant CYP2C9, luciferin-H conversion, luminescence; hits give high values; factor 1 = untreated enzyme, 0 = blocked | activation factor at 5 µM | actives 1.4% (n = 96,000);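 active = activation factor of 2 or more for CYP2C9 at a 5 µM dose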;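 note: 0 = sulfaphenazole-blocked wells and 1 = vehicle-only wells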
CYP2C9 inh – blocks human cytochrome P450 2C9 | inhibition, % at 5 µM | CYP2C9 Supersomes, luciferin-H conversion, luminescence | AID 777 | actives 20% (n = 96,000);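 active = blocking of liver enzyme CYP2C9 beyond about 50% at 5 µM, limit read from the data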
CYP2C19 inh – inhibitors of human CYP2C19 | P33261 | CYP2C19 Supersomes, luciferin-H EGE luminescence, 30 min | inhibition, % at 5 µM | actives 21% (n = 96,000) | AID 778;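 active = CYP2C19 inhibition above a set limit at 5 µM in the primary screen, cut at about 50% in these data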;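 note: plate controls were negative control wells for no effect and 2.5 mM tranylcypromine positive control for full effect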
Target sequence (P33261 whole entry, looked up): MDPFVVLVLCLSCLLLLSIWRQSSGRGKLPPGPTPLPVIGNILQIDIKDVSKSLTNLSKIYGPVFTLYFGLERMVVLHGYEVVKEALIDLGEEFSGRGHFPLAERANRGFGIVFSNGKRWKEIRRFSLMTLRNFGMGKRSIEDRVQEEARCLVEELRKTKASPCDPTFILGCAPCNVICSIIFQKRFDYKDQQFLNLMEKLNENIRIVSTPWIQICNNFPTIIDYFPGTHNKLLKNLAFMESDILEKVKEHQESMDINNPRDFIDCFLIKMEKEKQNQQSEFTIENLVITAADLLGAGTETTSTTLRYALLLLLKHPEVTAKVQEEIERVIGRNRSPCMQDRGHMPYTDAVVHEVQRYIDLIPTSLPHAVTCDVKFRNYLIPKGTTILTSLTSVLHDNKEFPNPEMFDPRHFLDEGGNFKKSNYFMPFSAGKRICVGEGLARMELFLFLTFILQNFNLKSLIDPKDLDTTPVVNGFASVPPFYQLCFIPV
Measles CPE – protection of cells from measles virus; Measles virus-infected cells, CPE protection, absorbance; protection (pct of control), % at 4 µM; actives 1.5% (n = 140,000); AID 841; in the data active = protection mostly above about 24%, no sharp cut-off; inactive = mostly below about 26%
CYP2C19 activ – cytochrome P450 2C19 (human) activation | recombinant CYP2C19, luciferin-H EGE luminescence; hits give high values; 0 = fully inhibited enzyme, 1 = untreated enzyme | activation factor at 5 µM | AID 1025 | 96,000 tested, under 10 active | P33261;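 active = activation factor of at least 2 at 5 µM in the primary screen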;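 note: 0 = wells with 2.5 mM tranylcypromine and 1 = vehicle-only wells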
Numbers without * were called inactive; / = not tested or not shown.

SMILES	CYP2C9 act	CYP2C9 inh	CYP2C19 inh	Measles CPE	CYP2C19 activ
Cc1ccc(CN(CC(=O)NCCc2ccccc2)C(=O)CCCC(=O)Nc2cc(C)on2)cc1	0.4	62.0*	59.7*	18.1	0.4
COCCn1c(N2CCN(c3ccc(OC)cc3)CC2)nc2c1c(=O)[nH]c(=O)n2C	0.6	42.4	60.6*	2.1	0.4
N#Cc1c(NC(=O)C2CC(c3ccccc3O)=NO2)sc2c1CCC2 (centres undefined)	/	/	/	14.0	/
C#CCSc1nnc(-c2ccccc2)c(=O)[nH]1	0.4	55.6*	6.5	8.9	0.9
CC/C(Cc1ccccc1)=N/NC(=O)c1cccc(Br)c1	/	/	/	3.0	/
COc1ccccc1CNC(=O)COC(=O)c1cc(-c2ccco2)nc2ccccc12	0.5	51.5*	-18.2	10.4	1.2
Cc1ccccc1-c1nnc(-c2ccc(Cl)cc2)o1	0.9	8.6	14.6	6.6	0.9
COc1ccc(S(=O)(=O)N2CCN(Cc3ccc4c(c3)OCO4)CC2)c2ccccc12	0.3	73.7*	89.4*	18.1	0.1
COc1ccc(-c2cc(C(=O)N3CCN(c4ccccn4)CC3)c3ccccc3n2)cc1	0.2	76.9*	58.6*	9.4	0.4
CCOC(=O)N1CCN(S(=O)(=O)c2ccc(F)c(C(=O)Nc3cc(C)cc(C)c3)c2)CC1	1	3.2	1.7	2.7	1
COCCn1cnnc1SCC(=O)Nc1ccccc1C(=O)Nc1ccc2c(c1)OCO2	0.1	93.5*	57.5*	4.5	0.4
COC(=O)c1ccccc1NC(=O)Cn1c(CCC(=O)O)ccc1-c1cccs1	0.7	33.4	53.3*	9.3	0.5
C=CCn1c(SCc2c(C(=O)OC)sc(N)c2C(=O)OC)nnc1-c1ccc(Br)cc1	0.1	87.1*	71.5*	2.5	0.3
CCCCN=C(C)c1c(O)c2ccccc2oc1=O	0.4	55.6*	84.9*	7.7	0.2
COc1ccc(CNC(N)=O)cc1OC	1.1	-8.1	-14.9	26.6	1.1
c1ccc(Cn2c(CNc3nc4ccccc4n3CCN3CCOCC3)nc3ccccc32)cc1	0.1	91.3*	89.6*	21.3	0.1
COc1ccc(OC)c(Nc2nc3nonc3nc2N2CCCC(C)C2)c1 (centres undefined)	/	/	/	28.4	/
CN1C(=O)NC(NC(=O)c2ccco2)(C(F)(F)F)C1=O (centres undefined)	1	-0.1	-1.9	12.4	1
O=C(CCS(=O)(=O)c1ccccc1)Nc1ccccc1-c1nc2ccccc2s1	/	/	/	15.7	/
C=CCn1c(SCC(=O)Nc2nccs2)nnc1-c1cc2cccc(OC)c2o1	1.7	-72.7	8.6	17.2	0.9
COc1ccccc1NC(=S)NNC(=O)c1nn(C)c(C)c1Cl	0.9	9.6	28.6	6.3	0.7
COc1ccccc1NC(=O)c1oc2ccc(C)cc2c1C	2*	-103.1	3.9	2.0	1
O=S(=O)(c1ccc(Cl)cc1Br)N1CCCCC1	1.8	-84.7	87.1*	3.0	0.1
Cn1nc(-c2ccc(N3CCCCC3)c(NC(=O)c3ccco3)c2)c2ccccc2c1=O	0	96.3*	58.8*	7.0	0.4
O=P(Cc1ccncc1)(c1ccccc1)c1ccccc1	1	-2.6	59.6*	14.3	0.4
SMILES	CYP2C9 act	CYP2C9 inh	CYP2C19 inh	Measles CPE	CYP2C19 activ
O=C(COC(=O)c1ccncc1)NCc1ccccc1	0.4	64.8*	85.3*	12.4	0.1
CCN1CCCC1CN(Cc1cc2ccc(C)c(C)c2[nH]c1=O)C(=O)Nc1ccccc1OC (centres undefined)	0.9	6.7	-3.0	9.6	1
CC1=C(C(=O)OCC2CCCO2)C(c2ccc(C)o2)C2=C(CC(c3ccc(F)cc3)CC2=O)N1 (centres undefined)	0.8	19.4	16.5	9.1	0.8
COCCN(C(=O)Nc1ccccc1)c1ccccc1C	/	/	/	57.5*	/
O=C(O)CSc1nc2ccccc2[nH]1	1.1	-8.2	-13.7	12.4	1.1
O=C(C1CC1)N1CCC(C(O)(c2ccccc2)c2ccccc2)CC1	0.4	60.9*	89.5*	4.8	0.1
Clc1cccc(Cl)c1COc1ccccn1	0.6	37.3	51.5*	15.4	0.5
O=C(COc1ccc(Br)cc1)N1CCC(c2ccccc2)C1 (centres undefined)	0.9	14.3	88.1*	0.3	0.1
Cc1ccc(S(=O)(=O)Nc2nc3ccccc3nc2N2CCN(c3ccccc3F)CC2)cc1	0	100.0*	30.3	4.9	0.7
COC(=O)c1ccsc1NC(=O)CSc1nnnn1Cc1ccccc1	/	/	/	9.0	/
CSCCC(NC(=O)OC(C)(C)C)C(=O)NC(CC(C)C)C(N)=O (centres undefined)	1	1.1	4.8	14.4	1
O=C(CN1C2CCC1CC(NC(=O)Nc1ccccc1)C2)NCc1ccco1 (centres undefined)	0.7	26.4	38.2	11.9	0.6
COc1cccc(CC(=S)N2CCOCC2)c1	/	/	/	26.3	/
O=C(CSc1nnc(CNc2ccc(F)cc2)n1-c1ccccc1)N1CCOCC1	/	/	/	10.4	/

From PubChem
